Source: PubChem BioAssay (National Center for Advancing Translational Sciences (NCATS))
Epigenetic derep: Quantitative High-Throughput Screen for Regulators of Epigenetic Control; murine LDR cells, GFP reporter derepression, 30 h; actives 0.2% (n = 280,000); Potency, µM (top dose mostly 53.9 µM), inactives show at the top dose GFP activation, actives largely listed as activators; also: % of control where 0% means no effect; nearly all actives have a fitted effect of over 60% in size
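Murine LDR cells bearing a silenced CMV-driven GFP reporter were exposed to compound for 30 h at 37 C. After PBS washes, GFP-positive cells (20-120 um objects) counted by laser-scanning microplate cytometry.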
PINK1 modulator: A Quantitative High throughput Screen to Identify Chemical Modulators of PINK1 Expression. PINK1 immunofluorescence, high-content cytometry, 24 h. Potency, µM (highest dose often 76.6 µM), without a hit: at the highest dose activation (PINK1 increase), usual class: activators. actives 0.2% (n = 410,000). AID 624263, 2012; active = well fitted activation curve with a large enough effect; inconclusive = small, poorly fitted or top-dose-only effect; cell line not stated here; also: % of control where 0% means no effect; nearly all actives have a fitted effect of over 65% in size
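Readout is PINK1 immunofluorescence, quantified alongside mitochondrial, cell and nuclear markers by laser-scanning microplate cytometry. Cells from a stable line were exposed to compound titrations (5 concentrations) for 24 hours, with CCCP controls.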
RORg inh: qHTS for inhibitors of ROR gamma transcriptional activity | Drosophila S2 Gal4-RORgamma UAS-luciferase reporter, 20 h | Potency, µM (series often up to 53.6 µM), for the others: top-dose activity change, negative = inhibition, usual class: inhibitors | actives 5.4% (n = 310,000); also: % is scaled to controls: 0 for no effect and ±100 for the full control effect; nearly all actives have a fitted effect of over 60% in size
Target sequence (P51450 whole entry, looked up, the tested form may be a part): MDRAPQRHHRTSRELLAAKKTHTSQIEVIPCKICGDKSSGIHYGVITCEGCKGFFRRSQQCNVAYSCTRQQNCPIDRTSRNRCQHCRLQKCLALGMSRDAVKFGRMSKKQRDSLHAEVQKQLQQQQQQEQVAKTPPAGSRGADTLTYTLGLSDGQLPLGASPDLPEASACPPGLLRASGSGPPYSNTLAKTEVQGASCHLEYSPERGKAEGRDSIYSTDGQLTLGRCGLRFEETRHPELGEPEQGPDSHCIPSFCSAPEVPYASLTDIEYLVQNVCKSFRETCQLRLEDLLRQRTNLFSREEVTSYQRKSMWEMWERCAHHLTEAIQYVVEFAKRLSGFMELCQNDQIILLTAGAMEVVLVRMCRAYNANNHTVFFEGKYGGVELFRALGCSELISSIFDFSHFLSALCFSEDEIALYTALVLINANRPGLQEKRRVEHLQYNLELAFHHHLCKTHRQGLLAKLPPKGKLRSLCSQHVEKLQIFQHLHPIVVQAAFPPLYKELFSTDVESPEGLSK
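Using a luciferase readout, inhibitors were identified by reduced reporter activity in Drosophila cells coexpressing a copper-inducible Gal4–ROR gamma fusion and UAS-driven Photinus luciferase, incubated 20 hr after 700 uM copper sulfate.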
ClpP mod: qHTS Assay for Activators of ClpP. purified B. subtilis ClpP, FRET peptide cleavage, 20 min. Potency, µM (highest dose often 57.5 µM), inactives show at the highest dose activity change, negative = active. ATP-dependent Clp protease proteolytic subunit (Bacillus subtilis (strain 168)), P80244. AID 651965, 2013. actives 1.9% (n = 340,000); active = well fitted falling curve with a large enough effect; inconclusive = small, poorly fitted or top-dose-only effect; inactive = no such curve, though single readings can be large or run the other way; also: the source files actives as falling curves though it sought activators and does not explain the sign; nearly all actives have a fitted effect of over 65% in size
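Buffer: 100 mM Tris/HCl pH8, 100 mM KCl, 0.05% low protease BSA, 2.5% glycerol, 0.01% Tween-20. ClpP 10 microg/mL final; 20 min RT; delta FRET normalized to ADEP and DMSO controls.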
Sfp inh: qHTS Assay for Inhibitors of Bacillus subtilis Sfp phosphopantetheinyl transferase (PPTase); 4'-phosphopantetheinyl transferase ffp (Bacillus subtilis), Q9F4F7; Potency, µM, inactives show largest response in the series, negative = inhibition, usual class: inhibitors; actives 3.5% (n = 310,000); Biochemical Sfp PPTase activity, qHTS;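 also: the enzyme is Sfp with the accession as filed and its product quenches rhodamine fluorescence; 0% = enzyme reaction without inhibitor and -100% = no enzyme wells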
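After 15 min at room temperature with compound, 15 nM Sfp received 5 uM rhodamine-CoA plus 12.5 uM BHQ-2-ybbR (50 mM Hepes pH 7.6, 10 mM MgCl2). Rate came from the fluorescence difference over 30 min, ex 525/em 598 nm.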
Gal4-VP16 FLuc: VP16 counterscreen qHTS for inhibitors of ROR gamma transcriptional activity | Drosophila S2 Gal4-VP16 UAS-luciferase, luminescence, 20 h | Potency, µM (highest dose often 53.6 µM), without a hit: top-dose activity, negative = inhibition, most hits filed as inhibitors | actives 3.5% (n = 310,000);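 also: Gal4-VP16 expression switched on by copper sulfate through the metallothionein promoter; % is scaled to controls: 0 for no effect and ±100 for the full control effect; nearly all actives have a fitted effect of over 50% in size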
Numbers without * were called inactive; ? = inconclusive; . = no result given; [ ] = another dose, or the depositor's remark. The list is not random: actives were taken first. Their share in the collection is about 8.1%. Unless noted, calls follow the shape of the dose curve; as a rule, active = well fitted curve in the direction sought with a large enough effect; inconclusive = small, poorly fitted or top-dose-only effect, or another doubt; inactive = no such curve, though single readings can be large; an effect the other way counts as inactive or inconclusive. Potency is read from the fitted curve at half-maximal effect.

SMILES	Epigenetic derep	PINK1 modulator	RORg inh	ClpP mod	Sfp inh	Gal4-VP16 FLuc
Cc1ccc(NC(=O)Cn2c(=O)n(CCc3ccccc3)c(=O)c3sc4ccccc4c32)cc1C	-2%	1%	.	-9%	.	.
OCC(CO)(CBr)CBr	.	.	7%	.	.	-19%
O=C(N/N=C/c1ccccn1)c1cc(-c2ccc(Cl)s2)[nH]n1	.	11%	?	.	4%	-7%
Cc1nnc(N2CCN(C(=O)NC(C)C)CC2)c2nn(-c3ccccc3)c(C)c12	1%	7%	.	-11%	.	.
COc1ccc(/C=C2\SC(=S)N(CCCC(=O)Nc3ccccn3)C2=O)cc1OC	?	2%	4.5µM*	0%	-10%	5µM*
Cc1ccc(C(=O)COC(=O)c2ccc(O)cc2)cc1	-2%	3%	?	.	17%	11µM*
Cc1ccc(N=C2NC(=O)/C(=C/c3cn(C)c4ccccc34)S2)cc1C	8%	5%	13µM*	1%	-2%	?
Cc1ccc(-n2nc(CO)c(C(=O)NCCC(C)C)n2)cc1C	?	8%	.	?	.	.
COc1cccc(NC(=S)Nc2cccc3ccccc23)c1	.	1%	0.11µM*	3%	-28%	6.3µM*
Cn1cccc1/C=C1\SC(=Nc2ccccc2)NC1=O	3%	7%	-13%	0%	0%	2%
CC1(C)CCC(=O)c2ccccc21	.	0%	.	1%	.	.
CC1CCCC(NC(=S)NC(=O)c2ccccc2Br)C1C (centres undefined)	0%	?	2.5µM*	1%	6%	5µM*
Cc1cc(C)n(CC(O)COCc2ccccc2)n1 (centres undefined)	10µM*	0%	-31%	1%	0%	6%
CCOC(=O)c1cnc(SC2CC(=O)N(c3ccccc3)C2=O)nc1N (centres undefined)	5%	1%	-32%	-2%	6%	?
FC(F)Sc1ccc(NC(=S)NC2CCCC2)cc1	-3%	?	11µM*	.	12%	?
COc1ccc(/C=N/NC(=S)Nc2ccccc2)cc1COc1ccccc1F	3%	.	2.2µM*	.	17%	3.2µM*
Cn1c(=O)[nH]c(=O)c2c1nc(SCCN1CCCCC1)n2CCCc1ccccc1	0%	-1%	-4%	1%	3.5µM*	-1%
Cn1c(/C=C/c2ccccc2)nc2ccccc21	1%	1%	10µM*	4%	10%	7.1µM*
CCOc1ccc(OCC)c(NC(=O)CSc2nc3cccnc3n2C)c1	3%	-1%	?	-1%	10%	2%
Cc1ccc(-c2cn(-c3ccccc3)c3[n+]2CCCS3)cc1	?	0%	0%	0%	15%	11µM*
O=C(Nc1ccccc1)Nc1cccc2nsnc12	3%	3%	-15%	?	63µM*	-6%
COc1cc2nc3c(c([Si](C)(C)C(C)(C)C)c2cc1OC)Cn1c-3cccc1=O	7.9µM*	.	17%	.	79µM*	-2%
Cc1cccc(N/N=C/c2ccc(C)s2)c1	.	?	-3%	0%	-3%	2%
Cc1ccn2c(NC3CCCCC3)c(-c3ccc(SC4CCCCC4)cc3)nc2c1	.	?	.	30%	.	.
Cn1c(=N)n(CC(=O)c2ccc(F)cc2)c2ccccc21	.	0%	8.9µM*	-1%	11%	11µM*
